Bioassay records from PubChem BioAssay.
Shown are actives, neighbours in structure and some others; about 3.4% of the full set was active somewhere.
GoLoco inh red: RGS12 GoLoco-Gai1 interaction inhibition | AID 880 | Potency, µM (top dose mostly 61.6 µM), without a hit: at the highest dose activity, negative = inhibition, hits mostly inhibitors | Gai1:RGS12 GoLoco peptide FP, rhodamine, 10 min | 230,000 tested, 0.44% active | P63096; active = well fitted inhibition curve with a large enough effect, not every such curve was filed as active; inactive = no such curve, though single readings can be large or run the other way; note: nearly all actives have a fitted effect of over 30% in size
Target sequence (P63096 whole entry, looked up): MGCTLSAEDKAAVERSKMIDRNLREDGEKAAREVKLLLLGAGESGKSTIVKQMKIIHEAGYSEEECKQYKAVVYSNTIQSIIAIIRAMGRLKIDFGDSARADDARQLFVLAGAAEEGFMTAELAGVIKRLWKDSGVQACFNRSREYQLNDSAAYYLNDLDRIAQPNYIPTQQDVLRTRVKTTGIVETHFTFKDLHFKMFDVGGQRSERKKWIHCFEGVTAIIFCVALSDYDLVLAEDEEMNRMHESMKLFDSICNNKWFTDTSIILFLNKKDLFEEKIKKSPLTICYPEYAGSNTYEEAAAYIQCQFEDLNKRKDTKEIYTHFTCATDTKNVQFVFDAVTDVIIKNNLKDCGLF
KDM4E inh: blocks human JMJD2E demethylase activity; B2RXH2; JMJD2E catalytic domain, FDH-coupled NADH fluorescence (FDH is formaldehyde dehydrogenase); Potency, µM (doses to about 57.1 µM), inactives show top-dose activity change, negative = inhibition, usual class: inhibitors; 230,000 tested, 1.6% active; AID 2147; active = well fitted inhibition curve with a large enough effect, not every such curve was filed as active; inconclusive = small, poorly fitted or top-dose-only effect, or another doubt; inactive = no such curve, though single readings can be large or run the other way;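 note: 0% = wells with enzyme and -100% = buffer wells without enzyme; nearly all actives have a fitted effect of over 50% in size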
Tau fibril FP: tau fibrillization inhibition (FP) | P10636 | AID 1468 | 280,000 tested, 0.39% active | K18 P301L tau heparin fibrillization, Alexa594 FP, 6 h | Potency, µM (top dose mostly 57.7 µM), for the others: at the highest dose activity, negative = inhibition, hits mostly inhibitors; note: nearly all actives have a fitted effect of over 55% in size
Target sequence (P10636 561-689 P618L limits assumed): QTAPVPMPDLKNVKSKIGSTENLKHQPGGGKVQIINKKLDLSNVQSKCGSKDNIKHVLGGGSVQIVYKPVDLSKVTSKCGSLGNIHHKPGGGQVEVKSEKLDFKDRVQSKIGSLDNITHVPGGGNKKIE
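FP of Alexa 594-tau after heparin (20 uM) induction. Substrate: human K18 P301L, 15 uM unlabeled, 0.24 uM labeled. Buffer 100 mM sodium acetate pH 7. 6 hr, 37 C.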
Tau fluor cs: counter-screen for tau fibril formation inhibitors; 280,000 tested, 0.93% active; Potency, µM (highest dose often 57.7 µM), for the others: top-dose activity change, negative = decrease; tau K18 P301L Alexa594 fluorescence, heparin fibrillization; note: nearly all actives have a fitted effect of over 55% in size
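Human tau K18 P301L (15 uM unlabeled, 0.24 uM Alexa 594-labeled) in 100 mM sodium acetate pH 7 with 20 uM heparin, 6 hr at 37 C. ThT 30 uM added, 1 hr ambient; Alexa 594 FP and total fluorescence read at 555/632 nm.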
Tau fibril ThT: blocks human tau fibril formation measured by thioflavin T; Potency, µM (titrated, usually from 57.4 µM), inactives show top-dose activity, negative = inhibition, usual class: inhibitors; P10636; 270,000 tested, 2.1% active; recombinant tau K18 P301L (four-repeat tau fragment), heparin-induced fibrillization, ThT fluorescence; AID 1460; note: nearly all actives have a fitted effect of over 55% in size
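In this qHTS, human K18 P301L tau is incubated with compound and heparin for 6 hr at 37 C, and Thioflavin T fluorescence then reports fibril load.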
* hit, by the source's call; ? = inconclusive; / = no result shown; [ ] = another dose, or the depositor's remark. Unless noted, calls come from the whole dose curve; as a rule, active = well fitted curve in the direction sought with a large enough effect; inconclusive = small, poorly fitted or top-dose-only effect, or another doubt; inactive = no such curve, though single readings can be large; an effect the other way counts as inactive or inconclusive. Unless noted, % is set by controls: 0 for no effect and ±100 for the full control effect; potency is the fitted concentration of half-maximal effect.

SMILES | GoLoco inh red | KDM4E inh | Tau fibril FP | Tau fluor cs | Tau fibril ThT
Nc1cccc(Nc2nc(OC(C(F)(F)F)C(F)(F)F)nc(OC(C(F)(F)F)C(F)(F)F)n2)c1 | 4.5% | -6.9% | 12.5% | 14.1µM*[quencher] | 3.6%
Cc1nc2ccccn2c1-c1csc(Nc2cccc(O)c2)n1 | 6.7% | 3.8% | -11.1%[2.34 µM] | 8.6% | 1.3%
CC(C)OCCCNC(=O)c1ccc(-n2c(-c3ccccc3)cc3c2CCCC3)cc1 | / | / | 14.1µM* | ? | -9.4%
Cc1ccc(CSc2ncc(Cl)c(C(=O)Nc3nc4ccc(C)cc4s3)n2)cc1 | / | / | -6.3% | -3.8% | 1.6%
CNC(=O)c1ccc(-c2sc3nc(N4CCOCC4)c4c(c3c2N)CCCC4)o1 | / | ? | 20.0% | 14.1µM*[quencher] | 15.8µM*
Cc1ccc(Cl)cc1N(C)C(=O)c1cc2c(Cl)nc3ccccc3c2s1 | / | / | -3.1% | -16.8% | -13.8%
Cc1ccc(/C=[N+](\[O-])c2ccc(N(C)C)cc2)c2nsnc12 | 6.2% | 14.1µM* | 31.6µM* | ? | 6.31µM*
Cc1n[nH]c(C)c1Sc1ccccc1N=Cc1cc([N+](=O)[O-])ccc1O | -6.8% | 0.1% | 1.0% | -8.1% | -19.8%
Cc1c(NC(=S)N/N=C/c2ccc(O)cc2)c(=O)n(-c2ccccc2)n1C | 0.8% | -23.5% | -3.1% | -14.0% | -7.9%
O=C(Nc1ccc(N2CCOCC2)cc1)Nc1ccc2nc(-c3ccco3)c(-c3ccco3)nc2c1 | -9.6% | -2.7% | -2.6% | 6.3% | 8.5%
Cc1[nH]n(-c2ccc([N+](=O)[O-])cc2)c(=O)c1C=NCCc1c(C)[nH]c2ccccc12 | 20.9% | -4.3% | ? | 22.4µM*[quencher] | ?
O=[N+]([O-])c1cccc(/C=N/Nc2ccccn2)c1 | 3.0% | 2.1% | 0.9% | -7.1% | ?
COc1ccc2nc(Nc3nc4cc5c(cc4s3)OCO5)sc2c1 | -3.7% | ? | 2.2% | 7.94µM*[quencher] | 2.82µM*
CC(C)N=c1cc2n(-c3ccc(Cl)cc3)c3ccccc3nc-2cc1Nc1ccc(Cl)cc1 | 10µM* | 4.4%[25.5 µM] | / | / | /
CC1=CC2=NC(=O)/C(=C/c3cccs3)C(=N)N2O1 | 9.9% | -8.0% | ? | -13.6% | -17.3%
O=C(/C=C\c1ccccc1)c1ccccc1O | / | / | -1.8%[11.6 µM] | -1.1%[11.6 µM] | -8.6%[11.5 µM]
CCOc1ccc(/C=C2\SC(=S)N(C(C(=O)O)c3ccccc3)C2=O)cc1OC (centres undefined) | 4.0% | -3.2% | 0.6% | -3.2% | ?
COc1ccc(-n2c(C)c3c(OC)cccc(=O)c3c2C)cc1 | 5.3% | -3.2% | ? | -22.7% | 17.8µM*
CCc1cccc(C)c1NC(=O)CN1C(=O)C2(SCC(=O)N2c2cc(C)cc(C)c2)c2ccccc21 (centres undefined) | / | / | -1.4% | -17.3% | -12.0%
CCOc1ccc2c(O)csc2c1 | 16.9% | -0.5% | ? | -12.7% | 25.1µM*
COc1cc(C2C(C#N)=C(C)NC3=C2C(=O)c2ccccc23)cc(OC)c1OC (centres undefined) | 3.4% | -21.3% | -3.8% | -29.6% | ?
CCCN(CCC)c1nn2c(=O)c(C(=O)NCc3cccc(OC)c3)cnc2s1 | / | / | 6.0% | -6.2% | -3.7%
COc1cc2c(cc1OC)-c1cc3ccc4c(c3c[n+]1CC2)OCO4 | 2.1% | ? | -8.8% | -17.4% | 15.8µM*
CCOC(=O)C1CCN(C(=O)CN2c3ccc(C(C)C)cc3-c3ccccc3S2(=O)=O)CC1 | / | / | 3.8% | 1.3% | -1.7%
C=CS(=O)(=O)c1ccc(Oc2ccc(S(=O)(=O)C=C)cc2)cc1 | -18.9% | 2.8% | ? | -20.1% | 2µM*
SMILES | GoLoco inh red | KDM4E inh | Tau fibril FP | Tau fluor cs | Tau fibril ThT
CN(C)c1ccc(-c2nc(NCc3cccnc3)c3ccccc3n2)cc1 | -8.2% | ? | -9.7% | 17.8µM*[quencher] | 14.1µM*
CN=C(c1ccco1)n1c(=S)nc(-c2ccco2)n(C)c1=S | 14.0% | ? | ? | -21.7% | 28.2µM*
CCc1ncc(/C=C2\C(=O)Nc3ccccc32)[nH]1 | -2.2% | -8.9% | -6.0% | -7.1% | 12.6µM*
Cc1nn(C(=O)c2cccc(F)c2)c(C)c1S(=O)(=O)N1CCCCCC1 | / | / | 11.7% | -4.9% | ?
CCOC(=O)c1ccccc1NS(=O)(=O)c1ccc(N2CCCCS2(=O)=O)cc1 | / | / | 2.3% | -26.8% | -2.6%
COc1ccc(CCn2c(N)c(C(=O)NCc3ccco3)c3nc4ccccc4nc32)cc1 | 1.3% | ? | ? | ? | ?
Cc1ccc(NS(=O)(=O)c2ccc(OCC(=O)Nc3cccc([N+](=O)[O-])c3)c(C)c2)cc1 | -0.3% | -6.9% | -7.1% | 14.1µM*[quencher] | -3.8%
O=C(/C=C/c1ccc(F)cc1)c1cc(Br)ccc1O | 5.1% | 7.0% | 1.0% | -10.4% | ?
Cc1ccc(-n2nc(C)c3c2OC(N)=C(C#N)C3c2ccc(F)cc2)cc1 (centres undefined) | 12.6% | -4.5% | -1.9% | -4.5% | -2.7%
Cc1ccc(S(=O)(=O)c2cn(C)c3cc(N4CCCC(C)C4)c(F)cc3c2=O)c(C)c1 (centres undefined) | / | / | -10.6% | -8.7% | -6.8%
CSC1=NSC2=NC(=O)/C(=C/c3coc4ccccc4c3=O)C(=N)N12 | 15.8% | ? | ? | ? | 17.8µM*
Cc1cc(/C=C2/C(=O)N(C)C(=S)N2C)ccc1N1CCCC1 | 172.9% | -18.1% | -3.3% | ? | 3.98µM*
COc1ccc2[nH]c(=O)c(CN(C(=O)c3cccc(Cl)c3)c3ccccc3C)cc2c1 | / | / | -12.0% | -9.0% | 3.3%
O=[N+]([O-])c1ccc(CCNc2cccc3ccccc23)c([N+](=O)[O-])c1 | -0.3% | ? | 10.4% | ? | ?
CN(C)c1ccc(CNC(=O)c2ccc(NC(=O)c3nsc4ccccc34)cc2)cc1 | / | / | 1.0% | ? | -3.0%
O=C1NC(=S)S/C1=C\c1cc2ccccc2nc1N1CCCCC1 | 9.5% | -14.9% | 7.4% | ? | 14.1µM*
C=CCn1c(O)c(N=O)c2cc(C)ccc21 | 2.2% | -2.2% | -2.2% | -10.5% | ?
Cc1ccc(/C=C/c2onc(C)c2S(=O)(=O)N2CCC(C(=O)N(CCC(C)C)Cc3ccco3)CC2)cc1 | / | / | -2.0% | -2.3% | -1.7%
COc1ccc(CCNC(=O)c2ccc3nc(-c4ccco4)c(-c4ccco4)nc3c2)cc1OC | 27.1% | 12.6µM* | ? | 12.6µM*[quencher] | 6.31µM*
COc1ccc(-c2coc3cc(O)ccc3c2=O)c(O)c1O | -2.6% | 11.2µM* | 15.8µM* | 12.6µM*[quencher] | 10µM*
COc1ccc(N=C2SCC(c3ccc([N+](=O)[O-])cc3)=NN2CCO)cc1 | 3.9% | -18.2% | 13.8% | ? | 11.2µM*
O=C(C1CCCN(S(=O)(=O)c2cccc3nsnc23)C1)N1CCN(c2ccccc2)CC1 (centres undefined) | / | / | 8.7% | -13.8% | ?
Cc1cc(C)c(CN2C(=O)c3ccccc3S(=O)(=O)c3ccc(C(=O)OCC4CCCO4)cc32)c(C)c1 (centres undefined) | / | / | -6.6% | -10.3% | 1.9%
CC(=O)Nc1ccc(N=Nc2ccccc2)cc1 | -0.1% | 5.9% | 0.5% | -5.7% | 12.6µM*
